# Test results: PubChem BioAssay (EPA / NIEHS)
# Inconclusive results are not listed. Activity calls are given as the source filed them. The calls were made as follows, unless noted: active = hit-call score of the fitted dose curve at least 0.9, where 1 is the maximum; inactive = score below 0.9.
# Tests used:
# [1] = molecular target: Paired box protein Pax-6 (Homo sapiens) (UniProt P26367); experiment: ATG_Pax6_CIS: Attagene CIS-FACTORIAL HepG2 Assay for human Paired Box 6 (PAX6) (AID 2282956); conditions: HepG2 CIS-FACTORIAL PAX6 reporter transcription, RNA readout; actives raise or lower the signal
# Sequence of Paired box protein Pax-6 (Homo sapiens) (P26367 whole entry, looked up): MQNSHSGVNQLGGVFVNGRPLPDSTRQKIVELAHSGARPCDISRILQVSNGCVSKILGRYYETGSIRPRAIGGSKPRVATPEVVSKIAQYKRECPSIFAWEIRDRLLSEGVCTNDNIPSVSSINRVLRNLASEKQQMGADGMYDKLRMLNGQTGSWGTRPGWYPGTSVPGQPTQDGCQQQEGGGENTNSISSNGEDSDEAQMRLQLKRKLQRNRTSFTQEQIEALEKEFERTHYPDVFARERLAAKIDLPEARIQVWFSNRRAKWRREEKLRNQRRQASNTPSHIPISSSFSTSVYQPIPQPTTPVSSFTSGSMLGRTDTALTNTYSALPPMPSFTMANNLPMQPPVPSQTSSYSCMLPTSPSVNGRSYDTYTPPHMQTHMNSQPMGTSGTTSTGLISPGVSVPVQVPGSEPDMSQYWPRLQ
# Procedure, shortened: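 Multiplexed cis-reporter HepG2 system; 24 h treatment; reporter mRNA read by RT-PCR/CE fluorescence; bidirectional fit vs DMSO.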
# [2] = ATG_PXRE_CIS: Attagene CIS-FACTORIAL HepG2 Assay for human Pregnane X Receptor Element (PXRE) (AID 2282957); conditions: HepG2 Attagene CIS-FACTORIAL PXRE reporter, mRNA; actives raise or lower the signal
# Procedure, shortened: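 Cis-element reporter mRNA in human hepatoma HepG2 cells is measured 24 h post-dosing by RT-PCR, primer-extension labeling and capillary electrophoresis; gain or loss of signal is fitted relative to DMSO.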
# [3] = ATG_PPRE_CIS: Attagene CIS-FACTORIAL HepG2 Assay for human Peroxisome Proliferator-activated Response Element (PPRE) (AID 2282958); conditions: HepG2 PPRE cis-element reporter, Attagene transcription factor profiling; actives raise or lower the signal
# Procedure, shortened: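 DMSO served as negative control and baseline for bidirectional curve fitting. Signal came from PPRE-regulated reporter mRNA in HepG2 cells, measured 24 h post-dosing by RT-PCR, 6-FAM primer extension and capillary electrophoresis.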
# [4] = ATG_RORE_CIS: Attagene CIS-FACTORIAL HepG2 Assay for human RAR-related Orphan Receptor Element (RORE) (AID 2282959); conditions: HepG2 Attagene cis-factorial RORE reporter, mRNA; actives raise or lower the signal
# Procedure, shortened: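 Transfect HepG2 with MRTUs; treat 24 h; extract RNA; RT with oligo(dT); PCR with reporter-specific primers; 6-FAM primer extension; HpaI digest 2 h at 37 C; capillary electrophoresis. Fit vs DMSO, bidirectional.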
# [5] = ATG_Sox_CIS: Attagene CIS-FACTORIAL HepG2 Assay for human SRY-box transcription factor (SOX) (AID 2282960); conditions: HepG2 Attagene cis-factorial SOX reporter, mRNA; actives raise or lower the signal
# Procedure, shortened: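 Fluorescence-labelled cDNA fragments from reporter transcripts, sized by CE, give the signal. Cells: HepG2, transiently transfected with cis-regulated reporter units. Exposure 24 h; DMSO negative control; bidirectional curve fitting.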
# [6] = molecular target: Transcription factor Sp1 (Homo sapiens) (UniProt P08047); experiment: ATG_Sp1_CIS: Attagene CIS-FACTORIAL HepG2 Assay for human Specificity Protein 1 (Sp1) (AID 2282961); conditions: HepG2 Sp1 cis-reporter transcription, actives raise or lower the signal
# Sequence of Transcription factor Sp1 (Homo sapiens) (P08047 whole entry, looked up): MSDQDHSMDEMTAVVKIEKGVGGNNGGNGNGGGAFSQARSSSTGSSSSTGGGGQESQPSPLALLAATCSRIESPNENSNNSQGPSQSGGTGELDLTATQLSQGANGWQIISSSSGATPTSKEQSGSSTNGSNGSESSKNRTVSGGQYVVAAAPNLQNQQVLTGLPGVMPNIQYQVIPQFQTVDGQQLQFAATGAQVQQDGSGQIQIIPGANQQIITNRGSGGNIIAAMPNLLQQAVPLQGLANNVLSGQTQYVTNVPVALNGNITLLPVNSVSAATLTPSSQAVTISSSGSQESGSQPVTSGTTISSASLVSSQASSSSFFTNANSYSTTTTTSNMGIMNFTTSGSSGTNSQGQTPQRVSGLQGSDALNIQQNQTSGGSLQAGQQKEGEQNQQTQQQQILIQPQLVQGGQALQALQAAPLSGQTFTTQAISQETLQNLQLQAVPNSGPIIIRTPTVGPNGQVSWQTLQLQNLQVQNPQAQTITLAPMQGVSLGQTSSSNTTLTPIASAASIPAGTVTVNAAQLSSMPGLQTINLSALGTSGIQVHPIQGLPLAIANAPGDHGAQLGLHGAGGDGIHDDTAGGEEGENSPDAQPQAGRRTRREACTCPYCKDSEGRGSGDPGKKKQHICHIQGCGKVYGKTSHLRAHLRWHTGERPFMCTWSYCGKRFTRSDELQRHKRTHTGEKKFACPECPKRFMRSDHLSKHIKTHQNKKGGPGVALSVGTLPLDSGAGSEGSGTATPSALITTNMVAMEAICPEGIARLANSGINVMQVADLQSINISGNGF
# Procedure, shortened: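 Chemicals are dosed onto HepG2 cells transfected with multiple cis-promoter reporter constructs, and after 24 h reporter RNA is reverse-transcribed, PCR-amplified and resolved by capillary electrophoresis for fluorescence quantitation; activity is scored up or down against DMSO.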
# [7] = ATG_SREBP_CIS: Attagene CIS-FACTORIAL HepG2 Assay for human Sterol Regulatory Element Binding (SREBP) (AID 2282962); conditions: HepG2 Attagene cis-factorial SREBP reporter, mRNA; actives raise or lower the signal
# Procedure, shortened: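 mRNA induction of transfected cis-promoter reporters in HepG2 cells, 24 h post-dose. Detection: RT-PCR with 6-FAM-labelled products, HpaI digest, capillary electrophoresis. DMSO served as negative control and baseline.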
# [8] = molecular target: Signal transducer and activator of transcription 3 (Homo sapiens) (UniProt P40763); experiment: ATG_STAT3_CIS: Attagene CIS-FACTORIAL HepG2 Assay for human Signal Transducer and Activator of Transcription 3 (STAT3) (AID 2282963); conditions: HepG2, Attagene cis-factorial STAT3 reporter transcription; actives raise or lower the signal
# Sequence of Signal transducer and activator of transcription 3 (Homo sapiens) (P40763 whole entry, looked up): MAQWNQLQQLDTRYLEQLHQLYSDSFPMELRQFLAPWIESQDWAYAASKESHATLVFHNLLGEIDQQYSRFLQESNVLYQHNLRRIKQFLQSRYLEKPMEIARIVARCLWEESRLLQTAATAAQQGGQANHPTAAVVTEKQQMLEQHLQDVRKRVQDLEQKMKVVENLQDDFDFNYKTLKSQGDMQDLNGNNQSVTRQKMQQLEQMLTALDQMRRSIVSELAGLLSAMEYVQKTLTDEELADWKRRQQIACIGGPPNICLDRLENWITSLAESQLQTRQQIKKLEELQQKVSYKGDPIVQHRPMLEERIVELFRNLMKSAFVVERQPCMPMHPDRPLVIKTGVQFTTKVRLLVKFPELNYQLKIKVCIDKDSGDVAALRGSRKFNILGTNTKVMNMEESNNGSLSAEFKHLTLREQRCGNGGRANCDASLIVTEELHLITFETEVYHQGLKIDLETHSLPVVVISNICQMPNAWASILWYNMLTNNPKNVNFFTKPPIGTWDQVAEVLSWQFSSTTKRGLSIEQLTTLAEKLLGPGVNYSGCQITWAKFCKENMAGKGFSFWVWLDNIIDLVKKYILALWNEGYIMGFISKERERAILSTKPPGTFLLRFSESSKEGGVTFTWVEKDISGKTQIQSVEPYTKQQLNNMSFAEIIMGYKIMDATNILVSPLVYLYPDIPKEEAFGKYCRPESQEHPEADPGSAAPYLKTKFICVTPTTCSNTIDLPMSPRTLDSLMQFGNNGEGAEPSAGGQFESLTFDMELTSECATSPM
# Procedure, shortened: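 Transcript-level reporter assay. HepG2 transient MRTU transfection, 24 h exposure, fluorescence detection after RT-PCR and CE; DMSO baseline.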
# [9] = ATG_TA_CIS: Attagene CIS-FACTORIAL HepG2 Assay for human TA Basal Promoter (AID 2282964); conditions: HepG2 Attagene CIS-factorial TA basal promoter reporter; actives raise or lower the signal
# Procedure, shortened: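 Steps: transfect HepG2 with MRTUs; dose 24 h; isolate RNA, DNase-treat, reverse-transcribe; PCR and FAM-label reporter cDNA; digest with HpaI 2h at 37 C; run capillary electrophoresis. Activity fitted both directions against DMSO.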
# [10] = ATG_TCF_b_cat_CIS: Attagene CIS-FACTORIAL HepG2 Assay for human T-Cell-Factor with beta-catenin (TCF/b-cat) (AID 2282965); conditions: HepG2 TCF/beta-catenin cis-reporter transcription, actives raise or lower the signal
# Procedure, shortened: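 In this cis-format system, transfected HepG2 cells report endogenous transcription factor activity. Readout after 24 h exposure is reporter transcript abundance from RT-PCR and capillary electrophoresis, analysed for gain or loss of signal versus DMSO.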
# [11] = ATG_TAL_CIS: Attagene CIS-FACTORIAL HepG2 Assay for human TAL Basal Promoter (AID 2282966); conditions: HepG2 Attagene cis-factorial TAL promoter reporter; actives raise or lower the signal;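 also: background control endpoint measuring basal TAL promoter reporter mRNA not a specific factor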
# Procedure, shortened: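 In this cell-based multiplex, HepG2 liver cells bearing cis-promoter reporter constructs are dosed for 24 hours. Total RNA is reverse-transcribed and amplified, labelled fragments are sized by capillary electrophoresis, and signal changes are fitted bidirectionally versus DMSO.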
# [12] = ATG_TGFb_CIS: Attagene CIS-FACTORIAL HepG2 Assay for human Transforming Growth Factor (TGF) (AID 2282967); conditions: HepG2 Attagene CIS TGFb reporter, mRNA transcription; actives raise or lower the signal
# Procedure, shortened: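 Cells were dosed for 24 hours, after which total RNA was reverse-transcribed and reporter sequences amplified, labeled and sized by capillary electrophoresis. Activity was fitted in both directions against DMSO.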
# [13] = ATG_VDRE_CIS: Attagene CIS-FACTORIAL HepG2 Assay for human Vitamin D Receptor Element (VDRE) (AID 2282968); conditions: HepG2 VDRE cis-reporter transcription, actives raise or lower the signal
# Procedure, shortened: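 RT-PCR/CE readout of reporter mRNA; HepG2, transient transfection, 24 h dosing; DMSO baseline; bidirectional analysis.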
# [14] = molecular target: Nuclear receptor subfamily 1 group I member 3 (Homo sapiens) (UniProt Q14994); experiment: ATG_CAR_TRANS: Attagene TRANS-FACTORIAL HepG2 Assay for human Constitutive Androstane Receptor (CAR) (AID 2282969; active = hit-call score of the fitted dose curve at least 0.9, where 1 is the maximum;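 also: activators raise reporter mRNA above DMSO so AC50 marks induction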); conditions: HepG2 Attagene TRANS-FACTORIAL CAR reporter
# Sequence of Nuclear receptor subfamily 1 group I member 3 (Homo sapiens) (Q14994 whole entry, looked up, the tested form may be a part): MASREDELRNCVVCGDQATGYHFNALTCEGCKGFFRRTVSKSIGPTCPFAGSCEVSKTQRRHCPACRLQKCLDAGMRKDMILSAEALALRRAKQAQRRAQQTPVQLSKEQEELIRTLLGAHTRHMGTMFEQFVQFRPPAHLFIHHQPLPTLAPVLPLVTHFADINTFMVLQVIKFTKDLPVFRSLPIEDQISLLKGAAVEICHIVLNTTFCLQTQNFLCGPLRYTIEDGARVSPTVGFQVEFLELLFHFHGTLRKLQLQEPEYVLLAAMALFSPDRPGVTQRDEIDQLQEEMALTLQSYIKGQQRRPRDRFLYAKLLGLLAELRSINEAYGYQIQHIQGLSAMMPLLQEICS
# Procedure, shortened: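 HepG2 cells transiently transfected with multiplexed GAL4-UAS reporter units expressing chimeric NR-Gal4 proteins; compound exposure 24 h. Reporter mRNA measured by RT-PCR, 6-FAM labelling, HpaI digestion and capillary electrophoresis; gain-of-signal fitted against DMSO baseline.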
# [15] = molecular target: Steroid hormone receptor ERR1 (Homo sapiens) (UniProt P11474); experiment: ATG_ERRa_TRANS: Attagene TRANS-FACTORIAL HepG2 Assay for human Estrogen-Related Receptor alpha (ERRa) (AID 2282971; active = hit-call score of the fitted dose curve at least 0.9, where 1 is the maximum); conditions: HepG2 Attagene TRANS reporter, ERRa transactivation
# Sequence of Steroid hormone receptor ERR1 (Homo sapiens) (P11474 whole entry, looked up, the tested form may be a part): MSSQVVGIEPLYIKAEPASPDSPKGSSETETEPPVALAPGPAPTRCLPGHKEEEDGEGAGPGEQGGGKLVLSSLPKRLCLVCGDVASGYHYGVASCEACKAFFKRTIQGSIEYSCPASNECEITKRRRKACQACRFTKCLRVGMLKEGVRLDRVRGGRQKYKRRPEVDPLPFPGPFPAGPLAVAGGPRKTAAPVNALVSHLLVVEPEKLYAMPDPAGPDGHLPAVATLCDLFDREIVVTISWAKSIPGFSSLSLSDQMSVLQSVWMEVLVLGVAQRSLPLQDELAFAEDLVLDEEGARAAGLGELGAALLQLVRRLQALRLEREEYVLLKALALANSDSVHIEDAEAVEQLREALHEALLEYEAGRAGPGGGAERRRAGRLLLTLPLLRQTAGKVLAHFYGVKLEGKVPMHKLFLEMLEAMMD
# Procedure, shortened: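 Transfected HepG2, 24 h dosing, ERRa-Gal4 chimera driving GAL4-UAS reporter. Readout: reporter mRNA via RT-PCR plus capillary electrophoresis (fluorescence). Positive direction vs DMSO control.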
# [16] = molecular target: X-box-binding protein 1 (Homo sapiens) (UniProt P17861); experiment: ATG_Xbp1_CIS: Attagene CIS-FACTORIAL HepG2 Assay for human X-box Binding Protein 1 (XBP1) (AID 2282972); conditions: HepG2 XBP1 cis-element reporter, Attagene multiplex; actives raise or lower the signal
# Sequence of X-box-binding protein 1 (Homo sapiens) (P17861 whole entry, looked up, the tested form may be a part): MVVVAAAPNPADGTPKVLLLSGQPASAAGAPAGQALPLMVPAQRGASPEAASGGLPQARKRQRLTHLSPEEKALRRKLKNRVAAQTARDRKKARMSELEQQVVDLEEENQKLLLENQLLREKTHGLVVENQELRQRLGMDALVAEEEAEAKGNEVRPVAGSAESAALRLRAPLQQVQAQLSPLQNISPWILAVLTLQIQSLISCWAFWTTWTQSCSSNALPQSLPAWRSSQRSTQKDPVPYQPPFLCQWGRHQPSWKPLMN
# Procedure, shortened: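 Fluorescence-labelled cDNA fragments from reporter transcripts, separated by capillary electrophoresis, give the signal. Source: HepG2 cells transfected with promoter-driven reporter units, harvested 24 h post-dose. DMSO served as reference for bidirectional curve fitting.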
# [17] = ATG_M_19_TRANS: Attagene TRANS-FACTORIAL HepG2 Assay for M19 Transcription Factor (Internal Marker) (AID 2282974; active = hit-call score of the fitted dose curve at least 0.9, where 1 is the maximum); conditions: HepG2 Attagene TRANS-FACTORIAL M19 internal marker reporter
# Procedure, shortened: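 Multiplexed TRANS format: HepG2 liver cells bearing transient GAL4-UAS reporter units, chemical treatment 24 h, reporter transcripts quantified by RT-PCR plus capillary electrophoresis. DMSO defines baseline.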
# [18] = ATG_GAL4_TRANS: Attagene TRANS-FACTORIAL HepG2 Assay for GAL4 (Internal Marker) (AID 2282976; active = hit-call score of the fitted dose curve at least 0.9, where 1 is the maximum); conditions: HepG2 Attagene TRANS GAL4 internal marker reporter
# Procedure, shortened: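 RT-PCR/capillary electrophoresis readout of reporter mRNA. HepG2, transient MRTU transfection (GAL4-UAS reporters), 24 h compound exposure. Background-control endpoint, positive direction vs DMSO baseline.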
# [19] = molecular target: Estrogen-related receptor gamma (Homo sapiens) (UniProt P62508); experiment: ATG_ERRg_TRANS: Attagene TRANS-FACTORIAL HepG2 Assay for human Estrogen-Related Receptor gamma (ERRg) (AID 2282977; active = hit-call score of the fitted dose curve at least 0.9, where 1 is the maximum;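 also: hits increase reporter signal over DMSO so potencies reflect activators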); conditions: HepG2 Attagene TRANS reporter, ERRg transactivation
# Sequence of Estrogen-related receptor gamma (Homo sapiens) (P62508 whole entry, looked up, the tested form may be a part): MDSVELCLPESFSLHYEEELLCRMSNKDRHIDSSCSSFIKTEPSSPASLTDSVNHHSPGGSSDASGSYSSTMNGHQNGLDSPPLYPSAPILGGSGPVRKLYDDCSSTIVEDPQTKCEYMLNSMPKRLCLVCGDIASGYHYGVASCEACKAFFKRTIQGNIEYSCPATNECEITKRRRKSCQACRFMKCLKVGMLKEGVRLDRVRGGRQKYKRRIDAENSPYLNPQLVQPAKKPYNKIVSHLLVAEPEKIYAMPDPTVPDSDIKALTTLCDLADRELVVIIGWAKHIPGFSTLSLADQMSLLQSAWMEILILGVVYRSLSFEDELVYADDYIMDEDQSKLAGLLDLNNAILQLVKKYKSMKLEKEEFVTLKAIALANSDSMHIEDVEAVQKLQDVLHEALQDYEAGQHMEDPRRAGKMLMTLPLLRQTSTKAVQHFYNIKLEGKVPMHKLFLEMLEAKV
# Procedure, shortened: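 Transfect HepG2 with multiple GAL4-UAS reporter transcription units; dose chemicals 24 h; isolate RNA, reverse-transcribe with oligo(dT), PCR-amplify, label with 6-FAM, digest with HpaI; size fragments by capillary electrophoresis. DMSO serves as negative control.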
# [20] = molecular target: Estrogen receptor (Homo sapiens) (UniProt P03372); experiment: ATG_ERa_TRANS: Attagene TRANS-FACTORIAL HepG2 Assay for human Estrogen Receptor alpha (ERa) (AID 2282970; active = hit-call score of the fitted dose curve at least 0.9, where 1 is the maximum); conditions: HepG2 Attagene TRANS ERa GAL4 reporter, mRNA
# Sequence of Estrogen receptor (Homo sapiens) (P03372 whole entry, looked up, the tested form may be a part): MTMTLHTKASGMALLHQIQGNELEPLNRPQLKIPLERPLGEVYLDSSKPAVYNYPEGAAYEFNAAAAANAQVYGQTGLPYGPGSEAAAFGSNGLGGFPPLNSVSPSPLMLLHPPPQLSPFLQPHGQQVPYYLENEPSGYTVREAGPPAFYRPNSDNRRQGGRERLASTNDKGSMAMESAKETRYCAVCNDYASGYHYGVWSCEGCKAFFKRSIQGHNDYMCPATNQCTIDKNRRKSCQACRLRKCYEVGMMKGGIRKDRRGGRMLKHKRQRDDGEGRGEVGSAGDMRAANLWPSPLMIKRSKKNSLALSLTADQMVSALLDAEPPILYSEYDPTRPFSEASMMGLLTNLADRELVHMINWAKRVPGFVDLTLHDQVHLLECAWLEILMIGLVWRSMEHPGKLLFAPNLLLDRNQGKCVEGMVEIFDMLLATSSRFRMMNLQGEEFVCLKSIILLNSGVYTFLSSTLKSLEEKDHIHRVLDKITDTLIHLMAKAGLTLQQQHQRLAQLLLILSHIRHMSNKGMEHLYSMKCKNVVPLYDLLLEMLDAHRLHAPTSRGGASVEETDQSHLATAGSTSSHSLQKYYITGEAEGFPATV
# Procedure, shortened: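 After 24 h of compound treatment, RNA from HepG2 cells bearing transfected GAL4-UAS reporter constructs is converted to cDNA, amplified and fluorescently labelled. Capillary electrophoresis resolves the ERa-linked reporter; DMSO serves as negative control.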
compound,measurement,setting,value
C[Si]1(C)O[Si](C)(C)O[Si](C)(C)O1,outcome,[1],inactive
same,AC50,[2],32.5 µM (active)
same,outcome,[3],inactive
same,outcome,[4],inactive
same,outcome,[5],inactive
same,outcome,[6],inactive
same,outcome,[7],inactive
same,outcome,[8],inactive
same,outcome,[9],inactive
same,outcome,[10],inactive
same,outcome,[11],inactive
same,outcome,[12],inactive
same,outcome,[13],inactive
same,outcome,[14],inactive
same,outcome,[15],inactive
same,outcome,[16],inactive
same,outcome,[17],inactive
same,outcome,[18],inactive
same,outcome,[19],inactive
CCCCCCC(CO)CCCC (stereo unspecified),outcome,[1],inactive
same,AC50,[2],33.4 µM (active)
same,outcome,[3],inactive
same,outcome,[4],inactive
same,outcome,[5],inactive
same,outcome,[6],inactive
same,outcome,[7],inactive
same,outcome,[8],inactive
same,outcome,[9],inactive
same,outcome,[10],inactive
same,outcome,[11],inactive
same,outcome,[12],inactive
same,outcome,[13],inactive
same,outcome,[14],inactive
same,outcome,[16],inactive
same,outcome,[17],inactive
CCC(C)c1cc([N+](=O)[O-])cc([N+](=O)[O-])c1OC(=O)OC(C)C (stereo unspecified),AC50,[1],25.9 µM (active)
same,AC50,[2],0.731 µM (active)
same,outcome,[3],inactive
same,outcome,[4],inactive
same,AC50,[5],25.3 µM (active)
same,outcome,[6],inactive
same,AC50,[7],25.1 µM (active)
same,AC50,[8],100 µM (active)
same,outcome,[9],inactive
same,outcome,[10],inactive
same,outcome,[11],inactive
same,AC50,[12],100 µM (active)
same,AC50,[13],0.705 µM (active)
same,outcome,[14],inactive
same,outcome,[15],inactive
same,AC50,[16],24.3 µM (active)
same,outcome,[17],inactive
same,outcome,[19],inactive
CCCCC1(COC(=O)CCC(=O)O)C(=O)N(c2ccccc2)N(c2ccccc2)C1=O,outcome,[1],inactive
same,AC50,[2],19.5 µM (active)
same,outcome,[3],inactive
same,outcome,[4],inactive
same,outcome,[5],inactive
same,outcome,[6],inactive
same,outcome,[7],inactive
same,outcome,[8],inactive
same,outcome,[9],inactive
same,outcome,[10],inactive
same,outcome,[11],inactive
same,outcome,[12],inactive
same,outcome,[13],inactive
same,outcome,[20],inactive
same,outcome,[16],inactive
CCCN(CCC)S(=O)(=O)c1ccc(C(=O)O)cc1,outcome,[1],inactive
same,AC50,[2],27.3 µM (active)
same,outcome,[3],inactive
same,outcome,[4],inactive
same,outcome,[5],inactive
same,outcome,[6],inactive
same,outcome,[7],inactive
same,outcome,[8],inactive
same,outcome,[9],inactive
same,outcome,[10],inactive
same,outcome,[11],inactive
same,outcome,[12],inactive
same,outcome,[13],inactive
same,outcome,[15],inactive
same,outcome,[16],inactive
same,outcome,[17],inactive
same,outcome,[19],inactive
C=CC(=O)OCCC#N,AC50,[1],47.9 µM (active)
same,AC50,[2],62.5 µM (active)
same,outcome,[3],inactive
same,outcome,[4],inactive
same,AC50,[5],41.1 µM (active)
same,outcome,[6],inactive
same,AC50,[7],76.4 µM (active)
same,outcome,[8],inactive
same,outcome,[9],inactive
same,outcome,[10],inactive
same,outcome,[11],inactive
same,outcome,[12],inactive
same,AC50,[13],48.8 µM (active)
same,outcome,[14],inactive
same,outcome,[15],inactive
same,AC50,[16],36.4 µM (active)
same,outcome,[19],inactive
Nc1ccc(N)c2c1C(=O)c1ccccc1C2=O,outcome,[1],inactive
same,outcome,[2],inactive
same,AC50,[3],4.05 µM (active)
same,outcome,[4],inactive
same,outcome,[5],inactive
same,outcome,[6],inactive
same,outcome,[7],inactive
same,outcome,[8],inactive
same,outcome,[9],inactive
same,outcome,[10],inactive
same,outcome,[11],inactive
same,outcome,[12],inactive
same,AC50,[13],6.59 µM (active)
same,outcome,[14],inactive
same,outcome,[15],inactive
same,AC50,[16],2.57 µM (active)
same,outcome,[17],inactive
same,outcome,[18],inactive
same,outcome,[19],inactive
